Screens: PubChem BioAssay, Broad Institute
Tg IFNy HTS: blocks Toxoplasma gondii growth in the presence of IFN-gamma. activity change, negative = inhibition, % (concentration not given with the values). AID 1259416. 69,000 compounds, 3.8% hits. Toxoplasma gondii growth in IFN-gamma-treated host cells; hits give low values; in the data active means activity change below about -70%, passing the limit was not always enough;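 further: host cells are HeLa cells infected with Toxoplasma gondii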
Active calls of the source: *; i = inactive; ! = not confirmed by another sample. The sample as a whole holds a higher share of hits than the screen did.

SMILES | Tg IFNy HTS
O=C(Nc1cc(F)cc(F)c1)N1CCCC2(C1)Nc1cccnc1NC2=NC1CCCC1 (centres undefined) | -86.4*
C[C@@H]1CN([C@H](C)CO)C(=O)CCCn2nncc2CO[C@H]1CN(C)CC1CCCCC1 | -99.3*
CCc1cc(C(C)Nc2nc(-c3cccnc3)nc3c2CNC3)on1 (centres undefined) | -88.2*
CCc1cn[nH]c1C1CCCN(C(=O)c2n[nH]c3ccc(C)cc23)C1 (centres undefined) | 32.1
COc1ncccc1-c1[nH]cnc1-c1ccccc1 | -15.3
NC1(C(=O)O)CCN(Cc2cccn2-c2ccncc2)C1 (centres undefined) | -48.3
CO[C@H](C(=O)N(C)C[C@H]1OCc2ccccc2-c2ccccc2C(=O)N([C@H](C)CO)C[C@H]1C)c1ccccc1 | 77.7
Cc1nc(N2CCN(c3ccccc3)CC2)nc2c1C(=O)CC(c1ccccc1F)C2 (centres undefined) | -24.6
Cc1cc(OCn2ccc(C(=O)O)n2)ccc1Cl | 27.7
Nc1ncnc2c1c(-c1cccc(OCc3ccccc3)c1)cn2C1CC(CN2CCC2)C1 (centres undefined) | -85.4*
CCOc1ccc(NC(=O)Nc2ccc(-c3nc(-c4cccc(Br)c4)co3)cc2)cc1 | 1.4
Cc1onc(C(C)C)c1C(=O)N1CCC(c2cc(C(F)(F)F)c3c(N)[nH]nc3n2)CC1 | -75.3*
Fc1ccc(-n2cc(CNCCc3cn[nH]c3)c(-c3ccccc3Cl)n2)cc1 | 11.4
Clc1ccc(-c2cn[nH]c2C2CCCNC2)cc1 (centres undefined) | 0.5
Clc1ccc(CSc2cccs2)cc1 | 10.8
COc1cccc(CCC(=O)N2CCOC3CCC2C3OC)c1 (centres undefined) | -39.9
CCCN1C(=O)CCc2cc(C(=O)N3CCOCC3)ccc21 | -13.8
CC(C)Nc1ccnc(C2COCCN2Cc2ccccc2F)n1 (centres undefined) | -9.2
CC1=C(C(=O)NCCCN2CCCCC2C)C2(CCN(S(=O)(=O)c3cccs3)CC2)OC1=O (centres undefined) | -22.6
CC(C)NC(=O)Nc1cccc2c1O[C@@H](CN(C)C(=O)Nc1ccccc1)[C@@H](C)CN([C@@H](C)CO)C2=O | 14.7
COc1cc2c(cc1O)CC[C@@H]1[C@@H]2CC[C@]2(C)[C@@H](O)CC[C@@H]12 | -82.5*!
CN(C)CCN(Cc1cccnc1)Cc1cncn1Cc1ccccc1 | 13.7
COc1ccccc1CNc1nc(-c2nnc(-c3cccc(Cl)c3)o2)nc2ccccc12 | -62.4
COc1ccc(-c2cc(-c3ccc4ccccc4c3)n(C)c2-c2ccc(F)cc2)cc1 | -93.6*
COc1ccc2c3c([nH]c2c1)[C@@H](CO)N(Cc1ccccn1)CC31CN(C(=O)CC2CC2)C1 | -6.4
SMILES | Tg IFNy HTS
CCOc1ccc(C(=O)C2CC(=O)Nc3c2c(C2CC2)nn3C)cc1OCC (centres undefined) | -66.3
CCC1CN(Cc2cccc3nccnc23)Cc2cc(OC)ccc2O1 (centres undefined) | 28.3
Cc1ccc(-c2nc(C(=O)Nc3ccc4c(c3)OCCO4)c3n2CCCCC3)cc1 | -93.9*
N#CC1(c2ccc(NC(=O)c3cccnc3NCc3ccncc3)cc2)CCCC1 | -71.8*
Cc1oc(-c2ccccc2)nc1CNS(=O)(=O)c1ccc(F)cc1 | -6.5
CC(c1ccccc1F)n1cc(C(=O)NCCN2CCOCC2)nn1 (centres undefined) | -3.1
CCOC(=O)c1[nH]c(C)c(CN2CC3CCCN3C[C@@H]2C)c1C (some centres undefined) | -18.3
Cc1c(-c2ccc(-c3ccccc3F)cc2)nc2ccc(F)cc2c1C(=O)O | -5.9
C[C@@H](NC(=O)C[C@@H]1CC[C@@H]2[C@H](COC[C@@H](O)CN2C(=O)Nc2cccc(Cl)c2)O1)c1ccccc1 | -59.0
CCOC(=O)c1ccc2c(c1)N(Cc1nc(-c3cccc(C)c3)oc1C)C(=O)c1ccccc1S2 | -42.8
Cc1cn([C@H]2O[C@@H](CO)[C@H](O)[C@@H]2F)c(=O)[nH]c1=O | 18.0
COc1ccc2c3c(n(C)c2c1)[C@@H](CO)N(C(=O)C1CCCC1)CC31CN(C(=O)CC2CC2)C1 | 66.4
O=c1c(C2NCCC3(O)CCCCC23)coc2ccc(Cl)cc12 (centres undefined) | 39.2
CC[C@@]1(O)C(=O)OCc2c1cc1n(c2=O)Cc2cc3cc(O)ccc3nc2-1 | -89.6*
Cc1ccc(NC(=O)CC(=O)N2CCN(Cc3ccc4c(c3)OCO4)C(=O)C2)cc1 | -52.3
COCCC(=O)N1CCOCC1c1nccc(N2CCOCC2)n1 (centres undefined) | -50.4
O=C(C[C@@H]1CC[C@H]2[C@@H](COC[C@H](O)CN2CCC(F)(F)F)O1)NCc1ccc2c(c1)OCO2 | -0.1
CCCc1cnc(N2CCN(C(=O)c3c(-c4ccccc4)noc3C)CC2)nc1 | -81.7*
COc1cc(C(=O)NCCCn2ccnc2C)nc(OC)n1 | -11.3
CN(Cc1ccccn1)C(=O)c1cc2c(c3ccccc3n2C)n1-c1ncccn1 | -0.7
CN(C)CCN1CCOC2CCN(C(=O)c3ccoc3)CCC21 (centres undefined) | 179.5
CC(=O)Nc1cccc(Oc2ccc(C3CCCCN3)cn2)c1 (centres undefined) | 6.3
CC(=O)N1CCC(C(=O)NCc2ccccc2)(N(Cc2ccccc2)C(=O)c2ccccc2Br)CC1 | -6.6
CC(C)Cc1cc(C(=O)N2CCC3(CCCN(C)C3=O)C2)nc(N)n1 (centres undefined) | -0.4
COc1ccc(-c2nc(C)c(CCNC(=O)Cc3ccc(F)cc3)s2)cc1 | i
C[C@@H]1CC[C@]2(C(=O)O)CC[C@]3(C)C(=CCC4[C@@]5(C)CC[C@H](O)C(C)(C)C5CC[C@]43C)C2[C@H]1C (some centres undefined) | 9.7
CN1CCC(N(Cc2ccncc2)C(=O)NCc2cccc(F)c2)CC1 | -0.9
COc1ccc(C)cc1NC(=O)N1CCCC2(C1)Nc1cccnc1NC2=NC1CCCC1 (centres undefined) | 31.4
O=C(NC(=O)c1sc2ccccc2c1Cl)c1ccccc1O | -107.3*
